Results on 29 molecules are retold here after PubChem BioAssay (EPA / NIEHS).

Inconclusive results are not listed. Activity calls are given as the source filed them. How the source made its calls: active means hit-call score of the fitted dose curve at least 0.9, where 1 is the maximum; inconclusive means response in the unintended direction; inactive means score below 0.9.

The AC50 is the midpoint of the concentration-response curve, whichever way the signal moves.

Read-out in this test: HMG-CoA synthase (HMGCS2), HMGCS2 (gene 3158)
Briefly: CLD_HMGCS2_48hr: CellzDirect (CLD) Gene Expression Assay for HMG-CoA synthase (HMGCS2) at 48 hours (AID 2283711). As to the method: CLD_48hr is a cell-based, multiplexed-readout assay that uses hepatocyte, a human liver primary cell, with measurements taken at 48 hours after chemical dosing in a 96-well plate.CLD_HMGCS2_48hr is one of 16 assay component(s) measured or calculated from the CLD_48hr assay. It is designed to make measurements of mRNA induction, a form of inducible reporter, as detected with chemiluminescence signals by Quantitative Nuclease Protection Assay (qNPA) technology.Data from the assay component CLD_HMGCS2_48hr was analyzed at the endpoint, CLD_HMGCS2_48hr, in the positive analysis fitting direction relative to DMSO as the negative control and baseline of activity. Using a type of inducible reporter, gain-of-signal activity can be used to understand changes in the reporter gene as they relate to the gene HMGCS2. Furthermore, this assay endpoint can be referred to as a primary readout. To generalize the intended target to other relatable targets, this assay endpoint is annotated to the lyase intended target family, where subfamily is HMG-CoA synthase.
Human hepatocyte cultures were treated daily for two consecutive days with fresh dosing solutions containing appropriate concentrations of the 320 ToxCast chemicals (chemical identities were blinded to CellzDirect and other ToxCast collaborators), vehicle control (0.2% DMSO), and positive control inducers as summarized in Table 1. Due to the large number of treatment groups and chemicals examined, the ToxCast chemicals were divided into two groups (spanning two independent cultures of hepatocytes from separate donor preparations (Hu778: ToxCast plates 1 and 2; Hu776: ToxCast plates 3 and 4). Each preparation of human hepatocyte cultures was treated with respective vehicle control, medium only control, set of six positive controls/reference chemicals for the five hepatic receptor pathways, and a subset of eight of the ToxCast chemicals (indoxacarb, pyrithiobac-sodium, norflurazon, cyhalofop-butyl, methomyl, thiram, acetochlor, and propiconazole). These replicate data, coupled with internal replicates designed within the blinded ToxCast chemical library, provided additional data to evaluate interindividual differences between hepatocyte preparations and their potential impact on chemical profiles.Cell morphology and integrity were evaluated using phase-contrast microscopy as an indicator of hepatocyte cell health (Tyson & Green, 1987). Cultures for each treatment group (i.e., media, vehicle [0.2% DMSO], positive control inducers [multiple concentrations], and the ToxCast chemicals [multiple concentrations]) were observed and cell morphology was assessed relative to vehicle control cultures at each harvest time point (0, 6, 24, or 48 h). […] Images were evaluated at the conclusion of the study to assess changes in cell integrity and account for the effects of chemical exposure on uncharacteristic changes in concentration-dependent gene expression profiles. The results from these determinations of apparent cytotoxicity were annotated (yes/no) alongside the corresponding qNPA data for reference.At the conclusion of each treatment period, hepatocyte cultures (96-well) were washed with 1 volume of HBSS, lysed by addition of 25 ul ArrayPlate lysis buffer (HTG, Tucson, AZ), and 70 ul/well of Denaturation Oil, denatured by incubation at 95C for 10 min, and frozen at approximately -70C until analysis by nuclease protection assay (qNPA) (Roberts et al., 2007). For qNPA analysis, cell lysates were thawed at 50C for approximately 30 min, qNPA probes were added, and samples were incubated at 95C for 10 min to begin the detection process by denaturing the target RNA, dissociating the duplexes and secondary structure hybridization. At the conclusion of the hybridization period, S1 nuclease reagent was added to each sample to digest all nonprotected nucleotides at 50C for 60-90 min. […]
For `CCCCC(CC)COC(=O)c1ccccc1C(=O)O` (centres undefined), the result was inactive.
`CCSC(=O)N(CC(C)C)CC(C)C`: the result was inactive.
On to `COc1nc(C)nc(NC(=O)NS(=O)(=O)c2ccccc2OCCCl)n1`, for which the molecule was classed as inactive.
On to `COc1c(Cl)ccc(Cl)c1C(=O)O`, for which the AC50 was 7.07 nM (active).
On to `CCCCOC(=O)[C@@H](C)Oc1ccc(Oc2ccc(C(F)(F)F)cn2)cc1`, for which the result was inactive.
The same measure, in the same setting: the entry for `Oc1ccc(C(c2ccc(O)cc2)C(Cl)(Cl)Cl)cc1` is “inactive”.
Take `C#CCOC(=O)[C@@H](C)Oc1ccc(Oc2ncc(Cl)cc2F)cc1`: the molecule was classed as inactive.
Turning to `CCCCOCCOCCOCc1cc2c(cc1CCC)OCO2`, the result was inactive.
Still for that read-out and setting: the entry for `c1ccc(Nc2ccccc2)cc1` is “inactive”; for `COC(=O)c1ccccc1C(=O)O` it is “inactive”; for `O=C(O)C1(C(=O)Nc2ccc(Cl)cc2Cl)CC1` it is “inactive”.
As for `CCOC(=O)[C@H](C)Oc1ccc(Oc2nc3ccc(Cl)cc3o2)cc1`, the molecule was classed as inactive.
Consider `CCCOC(=O)c1ccc(C(=O)OCCC)nc1`, for which the AC50 is 269 nM (active).
As to `CCOC(=O)C(C)Oc1ccc(Oc2cnc3cc(Cl)ccc3n2)cc1` (centres undefined), the AC50 is 6860 nM (active).
In the case of `COC(=O)c1ccccc1S(=O)(=O)NC(=O)Nc1nc(OC(F)F)cc(OC(F)F)n1`, the molecule was called inactive.
The same measure, in the same setting: the entry for `CCCN(CCC)C(=O)SCC` is “inactive”.
Regarding `CC(C)(C)[C@@H](O)[C@@H](Cc1ccc(Cl)cc1)n1cncn1`, the call was inactive.
Regarding `CSC(=O)c1cccc2nnsc12`, the call was inactive.
Turning to `Cc1nn(C)c(Oc2ccccc2)c1C=NOCc1ccc(C(=O)OC(C)(C)C)cc1`, the outcome was inactive.
Turning to `CCC(C)OC(=O)N1CCCCC1CCO` (centres undefined), the outcome was inactive.
`COC(=O)c1cccc(C)c1S(=O)(=O)NC(=O)Nc1nc(OCC(F)(F)F)nc(N(C)C)n1`: the result was inactive.
As to `c1ccc2[nH]c(-c3cscn3)nc2c1`, the molecule was called inactive.
In the case of `CCCCOC(=O)C(C)Oc1ccc(Oc2ccc(C(F)(F)F)cn2)cc1` (centres undefined), the AC50 was 263 nM (active).
Regarding `CCOC(=O)C(C)Oc1ccc(Oc2nc3ccc(Cl)cc3o2)cc1` (centres undefined), the result was inactive.
As to `OB(O)O`, the molecule was called inactive.
Still for that read-out and setting: the entry for `CCC(O)=C1C(=O)CC(C(=O)O)CC1=O` (centres undefined) is “inactive”; for `CCCOC(=O)NCCCN(C)C` it is “inactive”; for `COC(=O)c1c(Cl)nn(C)c1S(=O)(=O)NC(=O)Nc1nc(OC)cc(OC)n1` it is “inactive”.
`CCCCCCC(C)OC(=O)COc1nc(F)c(Cl)c(N)c1Cl` (centres undefined): the molecule was classed as inactive.
